Each structure is given as a SMILES string. Where “and” joins values, the source holds several entries; their conditions need not be identical. Equal values may be shown once. Hit rate of the full screen: of about 300,000 compounds, about 37,000 (12%) were called active. What follows is part of a selection rich in actives, with near analogues and random picks from the rest. Unmarked numbers belong to inactive results. Rule as the data show it: active = max response mostly above about 13% (no sharp cut-off); inactive = mostly below about 14%.

The nature of this assay: Cycloheximide Counterscreen for Small Molecule Inhibitors of Shiga Toxin. Also: read at 38.3 µM for the half of the compounds with a filed dose; 0% is about no effect. Conditions: cell reporter, cycloheximide protein synthesis inhibition counterscreen; hits give high values. Background: A counterscreen serves to expose hits that act by an unwanted route or on another target.
As to `COc1cc(C(=O)NN(CCC#N)C2=NS(=O)(=O)c3ccccc32)cc(OC)c1OC`, the max response was -4.44%. For the compound `COc1ccc(NC(=O)CNC(=O)Cc2ccccc2)cc1OC`, the max response was -3.3%. For `Cc1cc(C)nc(N/N=C/c2c(C)oc3ccccc23)n1` the value was 1.89%; for `CC1CCN(C(=O)c2ccc3c(=O)n4c(nc3c2)CCCCC4)CC1`, 14.9%; for `CCCCCCOC(=O)NCC(O)c1ccccc1` (stereo not given), 29.3% (active). In the case of `N#Cc1nc(COc2ccc(-c3ccccc3)cc2)oc1NCc1cccnc1` it was 9.29%. Take `CC(C)(C)C(=O)Nc1ccc(C(=O)N/N=C/c2ccccc2OC(=O)c2ccc(Cl)cc2Cl)cc1`: the max response is 3.79%. For `C=CCOC(=O)C1=C(C)N=C2SCCC(=O)N2C1/C=C/c1ccccc1OC` (stereo not given) the value was -1.27%; for `O=C1N=C(N2CCc3ccccc3C2)S/C1=C\c1ccc(O)cc1`, 10.4%. With `CCn1c2ccccc2c2cc(NC(=O)Nc3ccc([N+](=O)[O-])cc3C)ccc21`, the max response was 1.99%.

For `COc1ccc(OCCCON2C(=O)c3ccccc3C2=O)cc1`, the max response was -3.07%. In the case of `CCOC(=O)CNc1nc2ccccc2n2c(C)nnc12` it was 7.6%; in that of `Cc1ccsc1C(=O)N/N=C/c1ccc([N+](=O)[O-])cc1`, 55% (active); in that of `CCN(CC)CCCNC(=O)CCn1nc(-c2ccc(Cl)cc2)ccc1=O`, -2.58%. Consider `CC1CCN(c2ccc(C(=O)Nc3nnc(C4CC4)s3)cc2[N+](=O)[O-])CC1`, for which the max response was -2.98%. As to `CCN(/N=C/c1ccc(N(C)C)cc1)c1nc2ccccc2[nH]1`, the max response was 5.84%. In the case of `O=C(CC1SC(=Nc2ccccc2)N(Cc2ccccn2)C1=O)Nc1cccc(Cl)c1` (stereo not given) it was 14.9% (active). In the case of `O=C(c1cc(COc2ccc(F)cc2F)on1)N1CCOCC1` it was 47% (active); in that of `Cc1c(C(=O)NC(=S)NCc2cccnc2)oc2ccccc12`, 6.33%. For `COc1ccc(CNC(=O)c2cc(=O)c3c(C)cc(C)cc3o2)cc1` the value was 10.1%. As to `Cc1cc(=O)oc2cc(NC(=O)C3CC(=O)N(Cc4ccccc4)C3)ccc12` (stereo not given), the max response is 5.63%.

Consider `CCSc1ccccc1C(=O)Nc1ccc2c(c1)OCO2`, for which the max response is 21.7% (active). In the case of `CC1(C)O[C@@H]2C[C@@H]3[C@H]4C[C@@H](F)C5=CC(=O)C=C[C@]5(C)[C@@]4(F)[C@@H](O)C[C@]3(C)[C@]2(C(=O)CO)O1` it was 7.66%; in that of `C=CCn1c(C)cc(C2=NNC(=NCC)SC2)c1C`, -12%. For `C/C(=N/NC(=S)Nc1ccccc1)c1ccc2c(c1)OCO2` the value was 33.6% (active); for `COc1ccc(N(C(=O)c2cccnc2)S(=O)(=O)c2ccc(OC)c(OC)c2)cc1`, 1.15%. In the case of `CC(C)C(=O)NCC(c1cccs1)S(=O)(=O)c1ccc(F)cc1` (stereo not given) it was -4.81%; in that of `CN(C)/C=C(\C=[N+](C)C)c1[nH]ncc1[N+](=O)[O-]`, -6.11%.

For the compound `Cc1ccccc1NC(=O)NCC1CCN(Cc2cccc(Cl)c2)CC1`, the max response is -4.17%. For `CCCOC(=O)c1cc2ccccc2oc1=O` the value was 11.4%; for `C=CCCC(=O)Nc1nc(C)c(-c2csc(Nc3ccc(Cl)cc3)n2)s1`, -1.48%. In the case of `COc1cc(CC(=O)Nc2nc(-c3ccc(F)c(F)c3)cs2)cc(OC)c1OC` it was -5.65%.

For `Cc1cc(C)cc(N(CC(=O)NCCSCc2ccco2)S(C)(=O)=O)c1`, the max response is -3.57%. In the case of `O=C(NCc1ccco1)c1ccc([N+](=O)[O-])cc1Cl` it was -2.66%; in that of `Cc1cccc(CCNS(=O)(=O)c2ccc3c(c2)NC(=O)CO3)c1`, -8.72%. In the case of `COc1ccc(-c2nc3c(c(SCC(=O)Nc4ccc(C(=O)O)cc4)n2)Cc2ccccc2O3)cc1` it was 12.1%.

For the compound `O=C(O)Cc1csc(-c2cccc(Oc3ccccc3)c2)n1`, the max response is -1.21% and 2.4%. In the case of `COc1ccc(Cn2c(-c3ccc(Cl)cc3)c[n+]3ccccc23)cc1` it was 50.5% (active); in that of `CCOC(=O)c1cn(CC(=O)Nc2ccc(C(C)C)cc2)nn1`, -2.13%. In the case of `O=C(NCCc1ccccc1)C1CCN(S(=O)(=O)c2ccc(Br)s2)CC1` it was 11.9% (active); in that of `CN(C)c1ccc(/C=C/C(=O)c2ccc(O)cc2)cc1[N+](=O)[O-]`, 61.3% (active). For `Cc1ccc(-n2c(C)cc(C(=O)CN3C(=O)C(=O)N(C4CCCC4)C3=O)c2C)cc1` the value was -1.52%; for `Cc1cnc(C(=O)Oc2cccc(Cl)c2Cl)cn1`, -2.93%. Regarding `CC(=O)CCS(=O)(=O)c1ccc(C)c(C)c1`, the max response was 27.6% (active). For `O=C(CCCN1CCc2[nH]c3ccc(F)cc3c2C1)c1ccc(F)cc1` the value was -1.91%; for `O=C(COc1cccc2ccccc12)Nc1cc(S(=O)(=O)N2CCOCC2)ccc1N1CCOCC1`, 7.56%; for `C[n+]1cc(-c2ccccc2)oc1-c1ccccc1`, 52.4% (active). For `CC(=O)NC1CCN(CC(=O)Nc2nccs2)CC1` the value was 4.21%; for `Cc1ccccc1C(OCCN(C)C)C1CCCCC1` (stereo not given), -3.58%. For `CCCCn1c(=O)c(CCC(=O)OCC(=O)Nc2ccc(C)c(Cl)c2)nc2ccccc21` the value was -1.67%. In the case of `CSCCNCc1cn(-c2ccc(F)cc2F)nc1-c1ccccc1C`, the max response was -0.8%. For `O=C1c2ccccc2C(=O)C1c1ccccc1` the value was 6.52% (active); for `O=C1OCCN1C(=O)[C@H]1[C@H](c2ccc(Cl)cc2)C(c2cccc(Cl)c2)=NN1c1ccc(Br)cc1`, 1.68%. In the case of `Cn1c(=O)c2c(SCC(=O)NCC3CCCO3)nc(CC(C)(C)C)nc2n(C)c1=O` (stereo not given) it was 0.724%. For `S=c1[nH]nc(-c2cccnc2)n1/N=C/C(Cl)=C\c1ccccc1` the value was -2.93%.

On to `CCOc1ccc2nc(Nc3nc4ccc(NC(C)=O)cc4s3)sc2c1`, for which the max response is -1.98%. For `Cc1cccn2c(CN(C)C3CCCc4ccccc43)c(C(=O)N3CCOCC3)nc12` (stereo not given) the value was -3.53%. For `Cc1cc(C)c(NC(=O)C[N+](C)(C)CC(O)COc2cccc3ccccc23)c(C)c1` (stereo not given), the max response is -2.87%.

For the compound `CCOC(=O)N1CCN(C(=O)c2ccc3c(=O)n(CCc4ccc(OC)c(OC)c4)c(=O)[nH]c3c2)CC1`, the max response is 2.53%. As for `COc1ccc(NC(=O)c2cn(-c3ccccc3)nc2SC)cc1`, the max response is 15.2% (active).
